Sampled rows, rich in hits. Any-hit rate of the full collection: about 19%.
KB-3-1 tox: kills parental KB-3-1 adenocarcinoma cells. KB-3-1 viability, CellTiter-Glo ATP luminescence, 72 h. Potency, µM (doses to about 46.1 µM), most hits filed as cytotoxic. AID 1347075. 400,000 tested, 1.4% active; note: nearly all actives have a fitted effect of over 60% in size
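72 h, 37 °C compound treatment of KB-3-1 parental cells; CellTiter-Glo added, 10 min, luminescence read. Data corrected against DMSO-only plates and normalized before curve fitting.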
DT40 TDP1 CPT: DT40-hTDP1 cell growth loss with CPT; 420,000 tested, 12% active; AID 686979; chicken DT40 Tdp1-/-;hTDP1 cells + 20 nM CPT, ATP luminescence, 48 h; Potency, µM (top dose mostly 46.2 µM), inactives show at the highest dose activity change, negative = growth inhibition, usual class: inhibitors; note: nearly all actives have a fitted effect of over 55% in size
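Chicken DT40 Tdp1-/- cells complemented with human TDP1, 400 cells/well, exposed to compounds plus 20 nM camptothecin for at least 48 h at 37 C; viability read as ATP content by CellTiter-Glo luminescence.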
TDP1 cell noCPT: qHTS for Inhibitors of human tyrosyl-DNA phosphodiesterase 1 (TDP1): qHTS in cells in absence of CPT | Potency, µM (top dose mostly 46.2 µM), without a hit: at the highest dose activity change, negative = growth inhibition, hits mostly inhibitors | 420,000 tested, 15% active | DT40 Tdp1-/- hTDP1 cells, no CPT, ATP luminescence, 48 h | AID 686978, 2013; note: nearly all actives have a fitted effect of over 55% in size
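Stably hTDP1-transfected Tdp1-null chicken DT40 cells were treated with library compounds minus camptothecin and grown for at least 48 hr at 37 °C, after which cellular ATP was quantified by luminescence.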
HT1080-NT tox: kills 2HG-producing HT-1080-NT fibrosarcoma cells. HT-1080-NT fibrosarcoma viability, CellTiter-Glo ATP luminescence, 48 h. Potency, µM (top dose mostly 46.1 µM), inactives show at the highest dose activity, negative = less viability, actives largely listed as cytotoxic. 360,000 tested, 1.6% active;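 note: NT is the 2HG producing partner of a matched IDH1 knockdown line; 0% = DMSO-treated cells and -100% = media-only wells without cells; nearly all actives have a fitted effect of over 55% in size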
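A 48-hour cytotoxicity screen used HT-1080-NT cells plated 2 hours before compound delivery. ATP-based CellTiter-Glo luminescence measured viability, normalized to DMSO and no-cell controls.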
KB-V1 cytotox: kills drug-selected multidrug resistant KB-V1 cells; Potency, µM (top dose mostly 46.1 µM), actives largely listed as cytotoxic; KB-V1 MDR cells viability, CellTiter-Glo, 72 h; 400,000 tested, 3.4% active; note: nearly all actives have a fitted effect of over 60% in size
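qHTS viability screen in drug-selected KB-V1 MDR cells: 72 h compound treatment at 37 degrees C, ATP luminescence end point.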
HT1080 IDH1KD tx: toxicity to HT-1080 IDH1 knockdown cells (counter line); AID 686971; HT-1080 IDH1 knockdown viability, ATP luminescence, 48 h; Potency, µM (titrated, usually from 46.1 µM), without a hit: at the highest dose activity, negative = toxicity, usual class: cytotoxic; 360,000 tested, 2% active;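 note: 0% = DMSO wells and -100% = cell-free medium wells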
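Assay cells: HT-1080 with IDH1 knockdown, 750 per well, RPMI/5% FBS. Exposure: 48 h at 37 °C following 2 h pre-incubation. Read: CellTiter-Glo luminescence; fitted concentration-response, curve class assigned.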
* marks the source's active call; other numbers are inactive results; i = inactive; ? = inconclusive; . = not tested or not shown; ! = a repeat was not active; [ ] = another dose, or the depositor's remark. Calls come from the whole dose curve; as a rule, active = well fitted curve in the direction sought with a large enough effect; inconclusive = small, poorly fitted or top-dose-only effect, or another doubt; inactive = no such curve, though single readings can be large; an effect the other way counts as inactive or inconclusive. Unless noted, % is set by controls: 0 for no effect and ±100 for the full control effect; potency is the fitted concentration of half-maximal effect.

SMILES	KB-3-1 tox	DT40 TDP1 CPT	TDP1 cell noCPT	HT1080-NT tox	KB-V1 cytotox	HT1080 IDH1KD tx
CC(Nc1ccc(S(=O)(=O)N2CCN(C)CC2)cc1[N+](=O)[O-])c1ccccc1 (centres undefined)	i	16.4µM*	23.1µM*	-1.3%	?	1.6%
CC1=NN(C(N)=S)C(=O)C1N=Nc1c(Br)cc(Br)cc1Br (centres undefined)	?	-28.1%	-28.2%	-12.0%	i	?
COc1ccc(NC(=O)CN2C(=O)NC(C)(Cc3ccc(OC)c(OC)c3)C2=O)cc1 (centres undefined)	i	0.7%	-2.7%	-13.2%	i	-8.6%
COc1ccc(NC(=O)c2cccc3c(-c4ccc(O)c(OC)c4)coc23)cc1	i	?	18.4µM*	?	?	?
COc1ccccc1NC(=O)c1cc(S(=O)(=O)N2CCC3(CC2)OCCO3)ccc1F	?	?	-7.4%	5.2%[9.24 µM]	i	-13.0%
CCOC(=O)C1=C(COc2ccccc2)NC(=O)NC1c1cccc([N+](=O)[O-])c1 (centres undefined)	i	3.0%	-9.5%	5.0%	i	3.5%
COc1ccc(NC(=O)c2nc(S(C)(=O)=O)ncc2N(Cc2ccc(C)cc2)Cc2ccco2)cc1Cl	i	?	18.4µM*	.	i	.
COc1cccc(/C=C/C(=O)OCC(=O)N2c3ccccc3CC2C)c1OC (centres undefined)	i	2.9%	4.0%	3.7%	i	-6.6%
CC1(C)Cc2cccc(OCC(=O)NCc3ccc(F)cc3)c2O1	i	?	?	-3.0%	14.6µM*	-3.5%
Cc1ccc(CNC(=O)CCCn2c(=O)c3ccccc3n(CC(=O)Nc3ccc(C)c(C)c3)c2=O)cc1	i	-14.4%	-19.1%	.	i	.
COc1ccc(CCNC(=O)c2cc3sccc3n2Cc2ccc(Cl)cc2)cc1OC	.	13µM*	14.6µM*	.	.	.
CCOc1ccccc1/C=N\Nc1cnn(Cc2ccccc2)c(=O)c1Cl	i	23.1µM*	?	-5.0%	i	-23.6%
CC(C)N1CCN(c2cccc(Nc3nn4c(=O)c5ccccc5nc4s3)c2)CC1	i	.	.	.	i	.
CCOc1cc(CNCCCN2CCOCC2)ccc1OCC(=O)Nc1cccc2ccccc12	i	23.1µM*	3.66µM*	10µM*	i	11.2µM*
O=C(c1ccc(Cl)cc1)C1CCN(C(=S)Nc2ccccc2)CC1	i	-17.4%	16.4µM*	1.3%	i	-4.4%
OCCN(CCO)c1nc(N2CCCCC2)c2nc(N(CCO)CCO)nc(N3CCCCC3)c2n1	.	4.55µM*	14.6µM*!	?	.	-26.1%
CCc1nnc(N/N=C/c2cccs2)n1N	i	25.9µM*	?	-9.9%	i	-15.8%
COc1ccccc1CCCNC(=O)C1CCC(=O)N(CCc2ccc(Cl)cc2)C1 (centres undefined)	.	18.4µM*	23.1µM*	-1.9%	.	-11.9%
CCCCN(CCCC)CCCNC(=O)c1ccc2nc(-c3ccccc3NC(C)=O)c(=O)[nH]c2c1	i	-9.1%	0.4%	-15.4%	i	-16.2%
CCn1c2ccccc2c2cc(NC(=O)COc3ccccc3OC)ccc21	4.61µM*	5.17µM*	3.66µM*	?	6.51µM*	16.4µM*
O=C(NC1CCN(Cc2ccccc2)CC1)c1cccc(S(=O)(=O)Nc2cc(C(F)(F)F)ccc2Cl)c1	?	?	?	-1.6%	23.1µM*	-10.8%
CC(C)(C)OC(=O)N1CCC(c2c(C(=O)NCCN3CCc4ccccc4C3)cnn2-c2ccc(F)cc2)CC1	i	?	?	.	i	.
CC1(C)Nc2ccccc2C(=O)N1c1ccccc1	i	7.7%	1.7%	6.1%	i	1.5%
CN1CCN(S(=O)(=O)c2ccc(N3CCN(C(c4ccccc4)c4ccccc4)CC3)nc2)CC1	?	?	16.4µM*	7.4%	i	?
Oc1ccc2ccccc2c1N=Nc1ccccn1	?	0.651µM*	0.581µM*	?	?	?
SMILES	KB-3-1 tox	DT40 TDP1 CPT	TDP1 cell noCPT	HT1080-NT tox	KB-V1 cytotox	HT1080 IDH1KD tx
Cc1nc(N2CCN(C)CC2)c2nnn(Cc3ccccc3)c2n1	.	-17.6%	?	-2.5%	.	-0.8%
CCOCCCNC(=O)C1CCN(C(=O)c2cc3sccc3n2C)CC1	i	11.3%	-17.5%	.	i	.
COC(=O)CN(c1ccccc1[N+](=O)[O-])S(=O)(=O)c1ccccc1	i	14.7%	2.7%	-1.3%	i	-0.7%
Cc1ccc(C(=O)NCc2ccccc2)cc1Br	i	-7.1%	-8.4%	-0.5%	18.4µM*	-2.3%
Cc1nc(SCC(=O)NC(=O)NCc2ccco2)nc(C)c1C	i	3.6%	7.9%	1.7%	?	12.8%
C(=C\c1ccnc2ccccc12)/c1ccc2ccccc2n1	i	7.08µM*	7.94µM*	.	?	.
O=C(COC(=O)c1ccccc1)NCCC1=CCCCC1	i	0.6%	0.4%	1.2%	i	-4.3%
Brc1cccc(CNCCCN2CCOCC2)c1	i	23.1µM*	?	-1.2%	i	3.7%
Cc1nccn1CC(=O)N/N=C/c1ccccc1O	i	?	20.6µM*	-16.1%	i	-14.6%
NC(Cc1ccc(F)cc1)c1csc(Nc2ccc(S(N)(=O)=O)cc2)n1 (centres undefined)	i	?	?	?	i	-20.0%
CN(C)S(=O)(=O)c1ccc(C(=O)NC2CC(=O)N(c3ccc4c(c3)OCCO4)C2)cc1 (centres undefined)	i	2.3%	-22.5%	.	?	.
Cc1cc(N2CCN(c3ccc(F)cc3)CC2)n2nc(-c3ccc(Cl)cc3)nc2n1	i	-2.3%	2.1%	.	?	.
CN(CC(=O)O)c1ccc(C=O)cc1	i	6.4%	-5.9%	.	i	.
c1ccc(CNc2ccnc(-c3ccoc3)n2)cc1	.	-0.6%	-22.2%	.	.	.
Cc1nn(-c2ccc(F)cc2)c(-n2cccc2)c1C(=O)N1CCN(c2ccc(F)cc2)CC1	?	.	.	.	16.4µM*	.
CC(=O)NC1(C)CCC2CC1C(C)=NC2(C)C (centres undefined)	i	3.3%	3.6%	?	i	5.7%
Cc1ccc(/C=N/NC(=O)Cc2ccc(Cl)cc2)s1	i	-9.6%	-8.0%	3.9%	i	-24.5%
Cc1ccc(C(=O)Nc2cccc(-c3nc(CNC(=O)c4cccc(N(C)C)c4)c(C)o3)c2)s1	.	3.7%[9.04 µM]	16.4µM*	.	.	.
Cc1ccc(C(=O)CC(=O)c2ccc(C)cc2O)cc1	?	?	18.4µM*	-19.7%	i	?
CC(C)[C@H](NS(=O)(=O)c1cccc(Cl)c1)C(=O)OCC(=O)N1CCN(c2ccccc2)CC1	i	23.1µM*	25.9µM*	15.1%	7.31µM*	9.1%

Bioassay records (PubChem BioAssay)
